Experimental data as given in the supplement of paper PMC8253809.

Legend:
Assay in all cases: growth inhibition (% activity, log2 RLU normalised to DMSO / staurosporine); higher = more growth inhibition
Details in all cases: 33 µM
DIPGX29 = tested on: DIPGX29 (H3.3 K27M diffuse intrinsic pontine glioma line)
Summary of the method: (§1)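 The growth-inhibition value comes from CellTiter-Glo luminescence, log2-transformed, normalised per plate to % activity between solvent and positive control wells, and taken as the median over replicates. Treatment of pHGG cell lines and H9-derived neural stem cells with approved drugs was at a single final concentration of about 33 μM, in triplicate, for 7 days at 37 °C, 5% CO2.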

DIPGX37 = tested on: DIPGX37 (H3.3 K27M diffuse intrinsic pontine glioma line)
Summary of the method: as §1

DIPGX7 = tested on: DIPGX7 (H3.3 K27M diffuse intrinsic pontine glioma line)
Summary of the method: as §1

DIPGX9 = tested on: DIPGX9 (diffuse intrinsic pontine glioma line)
Summary of the method: as §1

HGGX39 = tested on: HGGX39 (paediatric high-grade glioma line)
Summary of the method: as §1

HGGX6 = tested on: HGGX6 (H3.3 G34R paediatric high-grade glioma line)
Summary of the method: as §1

HNSC = tested on: HNSC
Summary of the method: as §1

SUDIPGIV = tested on: SUDIPGIV (diffuse intrinsic pontine glioma line)
Summary of the method: as §1

SUDIPGVI = tested on: SUDIPGVI (diffuse intrinsic pontine glioma line)
Summary of the method: as §1

SUDIPGXIII = tested on: SUDIPGXIII (diffuse intrinsic pontine glioma line)
Summary of the method: as §1

SMILES	growth inhibition (DIPGX29) [%]	growth inhibition (DIPGX37) [%]	growth inhibition (DIPGX7) [%]	growth inhibition (DIPGX9) [%]	growth inhibition (HGGX39) [%]	growth inhibition (HGGX6) [%]	growth inhibition (HNSC) [%]	growth inhibition (SUDIPGIV) [%]	growth inhibition (SUDIPGVI) [%]	growth inhibition (SUDIPGXIII) [%]
CCOC(=O)[C@H](CCc1ccccc1)N[C@@H](C)C(=O)N1[C@H](C(=O)O)C[C@@H]2CCC[C@@H]21	-3.8	-1.96	-1.64	-2.68	-4.08	-5.1	1.84	-2.04	-7.46	-2.12
NC12CC3CC(CC(C3)C1)C2	0.311	-1.43	0.524	0.931	2.31	1.23	-2.35	0.117	0.782	-2.09
OCC(CO)N[C@H]1C[C@](O)(CO)[C@@H](O)[C@H](O)[C@H]1O	-0.323	0.847	-1.4	0.186	0.139	-0.0513	-1.53	-0.574	0.28	0.0745
COc1c2ccoc2cc2oc(=O)ccc12	0.175	-0.379	0.232	1.51	1.71	2.12	-1.02	0.44	0.394	-0.028
CSc1ccc2c(c1)N(CCC1CCCCN1C)c1ccccc1S2 (stereo not given)	1.58	0.408	-0.0552	-0.344	2.69	-0.282	7.39	0.193	-0.552	0.0949
CCN1CCCC1CNC(=O)c1cc(S(=O)(=O)CC)c(N)cc1OC (stereo not given)	2.92	-2.18	2.4	-0.361	1.17	-1.1	0.824	2.02	-8.92	-0.464
N=C(N)c1ccc2cc(OC(=O)c3ccc(N=C(N)N)cc3)ccc2c1	-0.193	-3.07	-0.0416	-0.893	-0.167	1.06	2.26	1.8	0.556	-0.295
CC1=CC(=O)c2ccccc2C1=O	2.41	0.293	3.47	2.26	1.01	2.5	42.7	1.4	4.19	-2.13
COc1ccc(C(=O)CC(=O)c2ccc(C(C)(C)C)cc2)cc1	-1.88	-1.81	-1.16	-0.752	-2.78	-0.501	-0.539	-0.769	-2.64	-0.991
COc1cc([C@@H]2c3cc4c(cc3[C@@H](O[C@@H]3O[C@@H]5CO[C@@H](c6cccs6)O[C@H]5[C@H](O)[C@H]3O)[C@H]3COC(=O)[C@H]23)OCO4)cc(OC)c1O	22	1.57	29.9	47.9	14.2	23.6	59.9	48	10	20.7
CC(=O)OCC(CCn1cnc2cnc(N)nc21)COC(C)=O	-2.6	-4.6	-0.979	-2.76	-5.59	-3.73	33.5	-3.45	-13	2.17
CCCCCCNC(=O)n1cc(F)c(=O)[nH]c1=O	5.51	0.97	4.27	14	6.44	9.38	24.6	11.2	3.57	2.43
Cc1ccc(O)c([C@H](CCN(C(C)C)C(C)C)c2ccccc2)c1	-0.51	1.21	-1.14	1.39	7.27	-3.24	8.98	2	1.35	-1.5
COc1ncnc(NS(=O)(=O)c2ccc(N)cc2)c1OC	0.769	2.24	1.07	2.03	0.995	1.53	-1.3	-0.0587	-0.393	1.69
CC(C)(Oc1ccc(CCNC(=O)c2ccc(Cl)cc2)cc1)C(=O)O	1.81	2.31	1.05	0.682	1.23	1.74	1.59	0.843	2.49	-16.6
N=C(N)NCCN1CCCCCCC1	1.99	-0.0479	2.35	1.9	2.8	1.1	5.04	0.15	5	-0.376
CCCS(=O)(=O)Nc1ccc(F)c(C(=O)c2c[nH]c3ncc(-c4ccc(Cl)cc4)cc23)c1F	0.0739	1.21	-0.987	0.227	-0.449	2.46	10.9	-3.02	1.21	1.79
O=C(Nc1ccccc1)c1ccccc1O	-0.176	2.96	0.467	-0.488	3.96	0.186	1.7	5.1	-0.592	1.74
O=S(=O)(O)c1cc(O)ccc1O	-4.18	-4.39	-0.642	-3.41	-5.27	-3.97	13.9	-3.95	-12.4	1.53
Cc1cc(C#N)cc(C)c1Oc1nc(Nc2ccc(C#N)cc2)nc(N)c1Br	3.55	-3.38	9.93	-0.625	6.72	6.05	35.3	1.55	15.5	27.6

SMILES	growth inhibition (DIPGX29) [%]	growth inhibition (DIPGX37) [%]	growth inhibition (DIPGX7) [%]	growth inhibition (DIPGX9) [%]	growth inhibition (HGGX39) [%]	growth inhibition (HGGX6) [%]	growth inhibition (HNSC) [%]	growth inhibition (SUDIPGIV) [%]	growth inhibition (SUDIPGVI) [%]	growth inhibition (SUDIPGXIII) [%]
CN(N=O)C(=O)N[C@H]1C(O)O[C@H](CO)[C@@H](O)[C@@H]1O (mixture of isomers)	0.875	2.37	2.05	1.8	0.924	2.69	2.82	1.45	2.34	0.628
CC(C)C[C@H](NC(=O)[C@H](O)[C@H](N)Cc1ccccc1)C(=O)O	1.26	0.0198	0.163	-1	-2.32	1.9	0.429	-2.58	0.754	0.189
N[C@@H]1CONC1=O	1.31	-0.333	0.738	1.4	0.732	0.485	-0.391	-1.17	1.19	1.03
CNC(=O)c1cc(Oc2ccc(NC(=O)Nc3ccc(Cl)c(C(F)(F)F)c3)cc2)ccn1	35.1	67.2	28.2	25.6	50.7	32	76.1	41.2	60.7	69.3
C[C@@]12C[C@@]3(O)O[C@@H](O1)[C@]1(COC(=O)c4ccccc4)[C@H]3C[C@@]12O[C@@H]1O[C@H](CO)[C@@H](O)[C@H](O)[C@H]1O	-0.664	0.987	-0.876	1.21	-0.682	1.84	-1.36	-1.25	0.677	-13.1
O=C([O-])c1ccccc1O.[Na+]	1.02	2.5	2.56	1.21	1.15	-1.22	28.2	1.6	-4.02	0.791
CC[C@@]1(O)C(=O)OCc2c1cc1n(c2=O)Cc2cc3c(CN(C)C)c(O)ccc3nc2-1	12.9	21.8	37.9	51.6	40.2	17.2	53.9	48.4	7.54	4.79
CC[C@@H]([C@H](C)O)n1ncn(-c2ccc(N3CCN(c4ccc(OC[C@@H]5CO[C@@](Cn6cncn6)(c6ccc(F)cc6F)C5)cc4)CC3)cc2)c1=O	-3.19	-0.0907	-0.181	-2.09	-0.245	-1.15	-2.54	-2.62	-1.64	0.673
O=C(N[C@H](CO)[C@H](O)c1ccc([N+](=O)[O-])cc1)C(Cl)Cl	-0.766	2.12	-0.167	-0.0638	1.67	-1.13	3.64	-0.734	0.976	-0.883
O=C(O)c1cc(/N=N/c2ccc(S(=O)(=O)Nc3ccccn3)cc2)ccc1O	1.07	-1.79	1.57	0.949	1.21	1.04	-0.205	0.115	1.96	-0.524
CC[C@@H]1C(=O)OC[C@@H]1Cc1cncn1C	-0.467	1.71	-1.24	-1.88	0.217	-0.083	-2.25	-1.63	0.518	-11.1
CCCC(=O)Nc1ccc(OCC(O)CNC(C)C)c(C(C)=O)c1 (stereo not given)	-1.23	-0.501	-1.01	-0.6	-0.175	0.315	-4.5	-0.848	-2.3	-1.79
CC1(C)O[C@@H]2C[C@H]3[C@@H]4CCC5=CC(=O)C=C[C@]5(C)[C@H]4[C@@H](O)C[C@]3(C)[C@]2(C(=O)CO)O1	0.656	2.84	-0.564	3	2.23	1.78	-4.33	0.0175	-0.194	2.31
O=C(O)c1cc(=O)c2ccccc2o1	-0.199	-0.128	0.253	1.55	0.445	-1.13	-0.975	0.468	2.48	0.672
Cc1ccc(C)c(OCCCC(C)(C)C(=O)O)c1	-0.441	-0.0995	0.0111	0.88	0.357	-0.472	-1.45	-0.859	0.864	0.0955
CNC(=C[N+](=O)[O-])NCCSCc1ccc(CN(C)C)o1	2.69	2.65	5.27	2.2	4.25	0.922	9.82	1.43	1.91	-0.737
C=C[C@]1(C)C[C@@H](OC(=O)CS[C@@H]2C[C@H]3CC[C@@H](C2)N3C)[C@]2(C)[C@H](C)CC[C@]3(CCC(=O)[C@H]32)[C@@H](C)[C@@H]1O	4.15	2.94	3.25	4.84	11.9	5.9	7.78	12	5.01	5.37
O=C(O)C[C@H](O)C[C@H](O)/C=C/c1c(C2CC2)nc2ccccc2c1-c1ccc(F)cc1	16.1	-2.02	38.6	7.33	48.3	30.8	56.2	39.9	33.5	32.8
NC(CO)C(=O)NNCc1ccc(O)c(O)c1O (stereo not given)	-0.675	0.574	-0.561	-0.46	-0.00682	2.73	-2.22	-0.604	0.203	-7.46
CC1=C(/C=C/C(C)=C/C=C/C(C)=C/C=C/C=C(C)/C=C/C=C(C)/C=C/C2=C(C)CCCC2(C)C)C(C)(C)CCC1	-2.65	-1.75	-0.22	-2.07	-4.95	-2.28	-2.5	-5	-7.28	-0.475
